Measurements: PubChem BioAssay (NCATS)
Inconclusive results are not listed. The source made the active and inactive calls. Unless noted, calls follow the shape of the dose curve; as a rule, active = well fitted curve in the direction sought with a large enough effect; inconclusive = small, poorly fitted or top-dose-only effect, or another doubt; inactive = no such curve, though single readings can be large; an effect the other way counts as inactive or inconclusive.

How the values were obtained:
[1] = target: Ubiquitin carboxyl-terminal hydrolase 2 (Homo sapiens) (UniProt O75604); assay: qHTS Validation Assay for Inhibitors of Ubiquitin-specific Protease USP2a Using CHOP2 as the Reporter (AID 463106)
Procedure, shortened: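 Fluorescence read-out at Ex 485nm/Em 531nm after 60min RT, following addition of 25nM Ub-CHOP2 plus 25nM reporter substrate to USP2 core (10nM) pretreated 30min with compound. Data normalized to NEM full inhibition; concentration-response curves fitted.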

[2] = target: DNA polymerase III PolC-type (Bacillus subtilis (strain 168)) (UniProt P13267); assay: qHTS Validation Assay for the Inhibitors of DNA Replication in Gram-Positive Bacteria (AID 485295);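 also: reconstituted holoenzyme with PolC plus beta clamp SSB and primase; PicoGreen fluorescence of double-stranded DNA made on primed circular M13 template; series mostly up to about 57 µM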
Procedure, shortened: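 Primed replication of single-stranded M13Gori by a four-protein B. subtilis holoenzyme is measured at room temperature. Double-stranded product is quantified by PicoGreen fluorescence after an EDTA stop; inhibition is scaled between DMSO and EDTA controls.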

[3] = target: Tumor susceptibility gene 101 protein (Homo sapiens) (UniProt Q99816); assay: qHTS Validation Assay for Iinhibitors of HIV-1 Budding by Blocking the Interaction of PTAP/TSG101 (AID 485342; calls by dose curve)
Procedure, shortened: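 Fluorescence anisotropy measured PTAP-Tsg101 interaction. Final concentrations were 10 uM protein domain and 50 nM labeled peptide, equilibrated 20 min at room temperature.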

[4] = qHTS Validation Assay to Find Inhibitors of Chronic Active B-Cell Receptor Signaling (AID 485345; active = well fitted curve in the direction sought with a large enough effect in the main read-out, with a control signal flat, not every such curve was filed as active)
Procedure, shortened: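 TMD8 ABC-DLBCL cells stably carrying doxycycline-inducible IkappaBalpha–green luciferase fusion plus unfused red luciferase; compounds 46 uM to 3 nM, 4 h at 37C with doxycycline. Corrected green/red luminescence ratio normalized to 10 uM MG-132 and basal cell wells; curves fitted.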

[5] = target: Beta-2 adrenergic receptor (Homo sapiens) (UniProt P07550); assay: qHTS validation assay of beta-arrestin-biased ligands of beta2-adrenergic receptor (AID 485366)
Procedure, shortened: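 qHTS, Tango cells, 1500 cells/well, DMEM + 1% FBS. Cpd 18 hr at 37 degrees C. Luciferin/ATP/CoA detection mix, 15 min RT, luminescence read. %Activity from corrected signal; CRC fit, curve class.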

[6] = target: ATP-dependent 6-phosphofructokinase (Trypanosoma brucei brucei) (UniProt O15648); assay: qHTS Validation Assay to Find Inhibitors of T. brucei phosphofructokinase (AID 485368)
Procedure, shortened: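 Luminescent ADP detection measures PFK turnover of fructose-6-phosphate (0.5 mM) with ATP (0.1 mM) at pH 8.0. Reaction runs 45 min at room temperature with 1.25 nM enzyme; inhibitors tested as titrations up to 57 uM.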

[7] = Quantitative high throughput screen for delayed death inhibitors of the malarial parasite plastid, 96 hour incubation (AID 488745); also: series mostly up to about 29 µM; nearly all actives have a fitted effect of over 70% in size
Procedure, shortened: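 Decreased firefly luciferase luminescence indicates inhibited growth of reporter-integrated P. falciparum after two generations (96 h, 37 C, 5% CO2). Infected erythrocytes at 0.1% parasitemia, 2% hematocrit, in Albumax-supplemented RPMI 1640.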

[8] = Quantitative high throughput screen for delayed death inhibitors of the malarial parasite plastid, 48 hour incubation (AID 488752); also: nearly all actives have a fitted effect of over 65% in size
Procedure, shortened: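 One-generation (48 h) growth assay: a decrease in luciferase signal from an integrated reporter in P. falciparum-infected red cells (0.1% parasitemia, 2% hematocrit) after compound exposure at 37 C indicates parasite inhibition.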

[9] = target: Thioredoxin reductase 1, cytoplasmic (Rattus norvegicus) (UniProt O89049); assay: qHTS Assay for Substrates of Mammalian Selenoprotein Thioredoxin Reductase 1 (TrxR1) (AID 488772);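 also: series mostly up to about 57 µM; a drop in NADPH fluorescence below the no-compound background marks a TrxR1 substrate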
Procedure, shortened: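 In this dual-purpose format, potential substrates are identified from the first fluorescence read after selenite addition, not from the 8-minute delta. Rat enzyme is preincubated with NADPH and then with compound at ~22 deg C.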

[10] = target: Thioredoxin reductase 1, cytoplasmic (Rattus norvegicus) (UniProt O89049); assay: qHTS Assay for Inhibitors of Mammalian Selenoprotein Thioredoxin Reductase 1 (TrxR1) (AID 488773); settings: Potency: inhibition;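 also: drop in NADPH fluorescence over an 8 min run after selenite addition; series mostly up to about 57 µM; nearly all actives have a fitted effect of over 40% in size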
Procedure, shortened: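 Inhibition is scored from the loss of NADPH fluorescence between first and last reads of an 8-min kinetic run. Selenite (400 uM) was the substrate, added after 15 min compound preincubation at room temperature.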

Measured: Potency

Chain of Beta-2 adrenergic receptor (Homo sapiens) (P07550 whole entry, looked up): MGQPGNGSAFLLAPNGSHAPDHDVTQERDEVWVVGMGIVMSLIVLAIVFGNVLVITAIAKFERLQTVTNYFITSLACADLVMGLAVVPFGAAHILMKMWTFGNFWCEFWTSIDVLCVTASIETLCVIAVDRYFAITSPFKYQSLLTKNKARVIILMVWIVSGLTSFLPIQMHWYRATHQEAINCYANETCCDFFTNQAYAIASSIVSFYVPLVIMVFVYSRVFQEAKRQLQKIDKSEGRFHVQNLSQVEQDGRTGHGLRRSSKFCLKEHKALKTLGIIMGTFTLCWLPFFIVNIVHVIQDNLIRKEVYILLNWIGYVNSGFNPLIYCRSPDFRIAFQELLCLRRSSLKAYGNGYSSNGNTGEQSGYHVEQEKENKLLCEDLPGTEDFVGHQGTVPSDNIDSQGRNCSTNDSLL
Chain of ATP-dependent 6-phosphofructokinase (Trypanosoma brucei brucei) (O15648 whole entry, looked up): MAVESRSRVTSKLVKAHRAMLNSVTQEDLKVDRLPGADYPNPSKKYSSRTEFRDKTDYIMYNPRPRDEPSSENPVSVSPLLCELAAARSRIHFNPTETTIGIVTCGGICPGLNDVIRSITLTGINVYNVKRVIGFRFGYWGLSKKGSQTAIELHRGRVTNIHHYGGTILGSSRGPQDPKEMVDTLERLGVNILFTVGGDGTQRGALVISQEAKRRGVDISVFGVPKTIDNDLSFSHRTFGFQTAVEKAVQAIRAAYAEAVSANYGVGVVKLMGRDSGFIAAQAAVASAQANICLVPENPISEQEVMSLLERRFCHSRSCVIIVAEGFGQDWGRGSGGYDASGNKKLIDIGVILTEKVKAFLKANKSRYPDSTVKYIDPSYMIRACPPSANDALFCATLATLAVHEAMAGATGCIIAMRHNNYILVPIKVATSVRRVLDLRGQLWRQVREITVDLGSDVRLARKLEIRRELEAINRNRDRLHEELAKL
Chain of Tumor susceptibility gene 101 protein (Homo sapiens) (Q99816 whole entry, looked up, the tested form may be a part): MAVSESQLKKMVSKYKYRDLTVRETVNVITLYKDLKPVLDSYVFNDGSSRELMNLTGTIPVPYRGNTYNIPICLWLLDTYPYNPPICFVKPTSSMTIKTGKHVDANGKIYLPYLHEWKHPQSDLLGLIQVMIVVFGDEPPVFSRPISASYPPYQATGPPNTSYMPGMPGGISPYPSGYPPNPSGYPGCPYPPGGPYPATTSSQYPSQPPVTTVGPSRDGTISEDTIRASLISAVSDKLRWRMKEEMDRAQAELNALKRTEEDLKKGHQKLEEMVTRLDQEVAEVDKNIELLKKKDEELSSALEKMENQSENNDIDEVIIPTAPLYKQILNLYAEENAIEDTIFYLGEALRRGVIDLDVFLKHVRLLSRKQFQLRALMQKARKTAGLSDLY
Chain of DNA polymerase III PolC-type (Bacillus subtilis (strain 168)) (P13267 whole entry, looked up): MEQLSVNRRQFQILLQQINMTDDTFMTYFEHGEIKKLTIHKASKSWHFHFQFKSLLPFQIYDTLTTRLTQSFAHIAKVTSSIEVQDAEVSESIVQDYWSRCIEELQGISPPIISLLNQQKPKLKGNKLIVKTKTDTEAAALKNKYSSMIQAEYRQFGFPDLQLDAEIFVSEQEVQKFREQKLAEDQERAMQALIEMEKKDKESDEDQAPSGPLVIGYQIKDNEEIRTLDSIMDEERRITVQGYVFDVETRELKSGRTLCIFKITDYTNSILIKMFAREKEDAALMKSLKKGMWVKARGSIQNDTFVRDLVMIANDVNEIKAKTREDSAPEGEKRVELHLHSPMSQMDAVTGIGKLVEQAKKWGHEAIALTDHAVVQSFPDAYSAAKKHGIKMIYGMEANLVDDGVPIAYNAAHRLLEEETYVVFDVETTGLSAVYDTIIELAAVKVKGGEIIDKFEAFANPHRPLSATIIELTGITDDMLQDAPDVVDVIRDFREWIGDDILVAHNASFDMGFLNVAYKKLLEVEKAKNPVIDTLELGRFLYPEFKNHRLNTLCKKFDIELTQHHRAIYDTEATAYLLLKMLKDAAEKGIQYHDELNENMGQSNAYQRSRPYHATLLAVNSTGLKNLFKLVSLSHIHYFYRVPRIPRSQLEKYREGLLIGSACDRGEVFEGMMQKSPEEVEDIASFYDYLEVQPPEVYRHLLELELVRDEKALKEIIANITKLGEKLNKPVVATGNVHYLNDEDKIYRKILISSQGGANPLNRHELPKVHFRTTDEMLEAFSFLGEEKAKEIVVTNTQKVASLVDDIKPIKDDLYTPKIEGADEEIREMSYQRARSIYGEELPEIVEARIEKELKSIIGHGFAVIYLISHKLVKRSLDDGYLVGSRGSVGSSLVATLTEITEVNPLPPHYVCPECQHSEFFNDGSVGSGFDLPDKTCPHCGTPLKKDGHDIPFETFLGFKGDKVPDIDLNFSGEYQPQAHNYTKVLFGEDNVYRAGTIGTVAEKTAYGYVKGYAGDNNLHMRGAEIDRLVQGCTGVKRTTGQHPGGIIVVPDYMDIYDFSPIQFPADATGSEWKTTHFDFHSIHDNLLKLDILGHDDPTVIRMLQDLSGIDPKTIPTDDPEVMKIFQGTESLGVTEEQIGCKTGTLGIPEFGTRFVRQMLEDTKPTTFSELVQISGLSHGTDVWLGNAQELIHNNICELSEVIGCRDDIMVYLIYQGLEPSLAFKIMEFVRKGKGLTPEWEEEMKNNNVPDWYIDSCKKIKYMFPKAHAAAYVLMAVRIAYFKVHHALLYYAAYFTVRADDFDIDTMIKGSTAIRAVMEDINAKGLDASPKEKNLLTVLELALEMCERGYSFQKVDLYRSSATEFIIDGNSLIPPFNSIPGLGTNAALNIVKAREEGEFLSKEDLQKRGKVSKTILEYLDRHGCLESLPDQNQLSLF
Chain of Ubiquitin carboxyl-terminal hydrolase 2 (Homo sapiens) (O75604 whole entry, looked up): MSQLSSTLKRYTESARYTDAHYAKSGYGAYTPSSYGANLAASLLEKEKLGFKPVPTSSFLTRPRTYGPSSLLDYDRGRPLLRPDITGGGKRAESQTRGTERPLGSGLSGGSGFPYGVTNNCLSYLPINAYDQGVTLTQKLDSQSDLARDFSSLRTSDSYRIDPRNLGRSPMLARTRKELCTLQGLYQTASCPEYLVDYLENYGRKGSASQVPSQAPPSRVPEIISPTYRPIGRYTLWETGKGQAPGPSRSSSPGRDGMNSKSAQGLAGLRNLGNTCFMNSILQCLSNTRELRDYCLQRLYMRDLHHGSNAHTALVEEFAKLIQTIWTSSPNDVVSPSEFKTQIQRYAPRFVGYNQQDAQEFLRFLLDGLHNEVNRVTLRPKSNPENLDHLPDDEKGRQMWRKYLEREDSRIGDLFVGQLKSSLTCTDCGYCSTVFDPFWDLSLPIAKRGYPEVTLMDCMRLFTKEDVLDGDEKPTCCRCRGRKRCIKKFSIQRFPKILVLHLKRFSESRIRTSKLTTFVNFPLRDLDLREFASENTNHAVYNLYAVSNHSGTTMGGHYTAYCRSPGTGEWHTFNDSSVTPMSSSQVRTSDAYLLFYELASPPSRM
Chain of Thioredoxin reductase 1, cytoplasmic (Rattus norvegicus) (O89049 whole entry, looked up): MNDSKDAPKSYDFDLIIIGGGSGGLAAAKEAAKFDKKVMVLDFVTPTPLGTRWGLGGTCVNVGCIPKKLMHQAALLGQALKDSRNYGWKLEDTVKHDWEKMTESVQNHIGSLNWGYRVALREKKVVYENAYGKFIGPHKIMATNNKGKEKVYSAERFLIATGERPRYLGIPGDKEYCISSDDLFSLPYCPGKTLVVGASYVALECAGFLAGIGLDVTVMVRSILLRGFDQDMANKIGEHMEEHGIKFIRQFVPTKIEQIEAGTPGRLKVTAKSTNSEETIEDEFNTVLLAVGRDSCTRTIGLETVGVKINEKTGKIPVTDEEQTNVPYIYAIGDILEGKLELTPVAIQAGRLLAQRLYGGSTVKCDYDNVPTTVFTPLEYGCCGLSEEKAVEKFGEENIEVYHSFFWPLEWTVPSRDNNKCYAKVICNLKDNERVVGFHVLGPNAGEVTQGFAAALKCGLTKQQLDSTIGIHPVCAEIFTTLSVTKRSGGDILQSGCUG

Clc1ccc(N2CC3CCC(C2)N3)nn1
inactive: all assays above

CCCN(CCC)C1CCc2cccc(O)c2C1 (centres undefined)
not listed: [6]
inactive: all other assays above

C[C@@H]1O[C@H](C[N+](C)(C)C)CS1
not listed: [7]
inactive: all other assays above

CO[C@H]1CC=C2CCN3CCC4=C(CC(=O)OC4)[C@]23C1
not listed: [8]
inactive: all other assays above

CCN(CCCl)Cc1ccccc1Br
not listed: [6] | [10]
inactive: all other assays above

N#CCCN
not listed: [7] | [8]
inactive: all other assays above

Cc1[nH]c2ccc(O)cc2c1CCN
not listed: [7]
inactive: all other assays above

CCCN1CC[C@@H]2c3cc(O)ccc3CC[C@@H]21
inactive: all assays above

CC(C)(O)[C@@H]1C2OC(=O)[C@@H]1[C@]1(O)C[C@H]3O[C@]34C(=O)O[C@H]2[C@]14C (tested in a mixture with another compound)
not listed: [7] | [8]
inactive: all other assays above

Nc1ccc(CCN2CCN(c3cccc(C(F)(F)F)c3)CC2)cc1
not listed: [7]
inactive: all other assays above

N[C@@H](Cn1ccc(=O)[nH]c1=O)C(=O)O
not listed: [7] | [8] | [9]
inactive: all other assays above

CCS(=O)(=O)Nc1cccc(C(=C2CCCCC2)c2cnc[nH]2)c1
not listed: [7] | [8]
inactive: all other assays above
